# “And” between values parts separate entries of the source, which are not always exact repeats. Equal values may be shown once. Compounds without any hit were thinned out: in the full panel of roughly 83,000, 20% have a hit.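 A percent growth of 40 corresponds to 60% growth inhibition; 0 means no net growth; -100 means all cells died. Active threshold: below 10.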 The source made the active and inactive calls.
# Tested on: BT-549 breast
# Assay: NCI-60 one-dose screen, 48 h (100 = growth as untreated, 0 = no growth, -100 = all killed)
# Settings: 10 µM
# Protocol: Growth inhibition of the BT-549 human tumor cell line is measured as a screen for anti-cancer activity. Cells are grown in 96 well plates and exposed to the test compound for 48 hours. Compounds are tested at a single concentration, which is 10^-5 M for most compounds. The reported endpoint is percent growth (GI% or GIPRCNT), where numbers from 0 - 100% represent growth inhibition, and numbers from -100% - 0 represent cell death. For example, a value of 40 represents 60% growth inhibition. A value of 0 means no net growth occurred over the course of the experiment. A value of -40 indicates 40% of cells at the beginning of the experiment died by the end of the experiment. A value of -100 means all cells are dead at the end of the experiment.
# NCI-60 Human Tumor Cell Lines Screen was performed using the standard one-dose NCI protocol, which is described in more detail at https://dtp.cancer.gov/discovery_development/nci-60/default.htm.
# Compounds with GIPRCNT values below 10 were considered active. Activity score was based on GIPRCNT using the following formula: […]
# Score is 0 for GIPRCNT values of 100 or above, 50 for GIPRCNT values of 0, and 100 for GIPRCNT values of -100.
row,SMILES,growth
1,S=c1nc[nH]c2nc[nH]c12,62% (inactive)

# Same assay, conditions: 10 µM unless noted
row,SMILES,growth
1,CCOC(=O)c1csc(N)n1,102% (inactive) and 105% (inactive)
2,Clc1ccc2sc(-c3ccccc3)nc2c1,109% (inactive)
3,CNc1ccc(Cl)cc1S(=O)(=O)c1ccccc1[N+](=O)[O-],79.5% (inactive) and 86.9% (inactive)
4,COc1ccc(CCN=Cc2ccc(Cl)cc2)cc1OC,107% (inactive)
5,CCC(C)(O)CCC(C)(O)CC (stereo not given),107% (inactive)
6,NNC(=O)Nc1ccccc1,104% (inactive)
7,Cc1cc2nc3ccc(=[N+](C)C)cc-3sc2cc1N,48.9% (inactive) and 50.4% (inactive)
8,CC(CN(C)C)CN1c2ccccc2Sc2ccccc21 (stereo not given),79% (inactive) and 91.8% (inactive) and 80.2% (inactive)
9,NNc1ncnc2cccc(Cl)c12,112% (inactive)
10,CC(C)(C(=O)c1cccnc1)c1cccnc1,103% (inactive) and 136% (inactive)
11,CCOC(=O)C(N)Cc1cc(I)c(O)c(I)c1 (stereo not given),109% (inactive) and 98.5% (inactive)
12,O=C(O)/C=C/C=C/c1ccccc1,103% (inactive) and 107% (inactive)
13,O=c1[nH]nnc2cc(Cl)ccc12,110% (inactive)
14,COc1ccc(-n2[nH]c3c(cnc4ccccc43)c2=O)cc1,90% (inactive) and 95.4% (inactive)
15,CCCCCc1cc[n+](CC(=O)c2ccccc2)cc1,95.9% (inactive)
16,CC(NC(=O)CCl)c1ccccc1 (stereo not given),95.3% (inactive)
17,Cc1cccc(Cl)c1N,111% (inactive)
18,CCNC1=CC(=O)c2ncccc2C1=O,-27.8% (active)
19,O=C1Cc2ccccc2C(=O)N1,101% (inactive)

row,SMILES,growth
1,CN(C)C(=S)N(C)C,107% (inactive)
2,O=[N+]([O-])c1ccc(NC(c2ccccc2)c2ccc3cccnc3c2O)cc1 (stereo not given),39% (inactive)
3,CCCCOC1NC(=O)NC(=O)C1(F)C(=O)OCC (stereo not given),57.3% (inactive) and 59.5% (inactive)
4,CCNCc1ccccc1,124% (inactive)
5,O=C(O)c1cc(=O)[nH]c(=O)[nH]1,97.2% (inactive)
6,CCc1ccc(OC(=O)CCl)cc1,109% (inactive)
7,CC(C)(C)C1CCC(=NO)CC1 (stereo not given),115% (inactive)
8,COCCCNC1=C(C#N)C(=O)NC(c2cccs2)S1 (stereo not given),96% (inactive)
9,COc1cc([C@@H]2c3cc4c(cc3[C@H](O)[C@H]3COC(=O)[C@@H]23)OCO4)cc(OC)c1OC,22.3% (inactive)
10,CC(=O)C[n+]1ccccc1Sc1ccc(Cl)cc1,30% (inactive)
11,Cc1ccc(N)cc1S(=O)(=O)O,97.9% (inactive)
12,CC(=O)Nc1ccc(OC(C)=O)cc1,11.9% (inactive) and 103% (inactive)
13,COc1ccc(S(=O)(=O)c2ccc(F)cc2)cc1,99% (inactive)
14,Cc1ccc([N+](=O)[O-])cc1Br,110% (inactive)
15,O=C1C2=C(Nc3cc(Cl)ccc3N2)OC1c1c[nH]c2ccc(COc3ccccc3)cc12 (stereo not given),26.7% (inactive)
16,O=C1C=CC[C@H](/C=C/c2ccccc2)O1,24.9% (inactive) and 4.24% (active)
17,O=COCCCc1ccccc1,104% (inactive)
18,Cc1cc(Cl)nc(Nc2ccccc2)n1,108% (inactive)
19,COc1ccc(C(=O)C(O)c2ccc(OC)cc2)cc1 (stereo not given),109% (inactive) and 98.9% (inactive)

# Same assay, conditions: 50 µM
row,SMILES,growth
1,S=c1nc[nH]c2nc[nH]c12,64.4% (inactive)

# From PubChem BioAssay (NCI)
